Bioassay records from PubChem.
CHRM4 PAM = positive allosteric modulators of human muscarinic M4 receptor | activation, % at 3 µM | P08173 | hit rate 0.4% among 360,000 | CHO-K1 hM4/Gqi5, Fluo-8 calcium fluorescence, ACh EC20; 0% = ACh EC20, 100% = maximal ACh;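 active means activation above its plate's cutoff, the mean activation of sample wells plus 3 SD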
Target sequence (P08173 whole entry, looked up): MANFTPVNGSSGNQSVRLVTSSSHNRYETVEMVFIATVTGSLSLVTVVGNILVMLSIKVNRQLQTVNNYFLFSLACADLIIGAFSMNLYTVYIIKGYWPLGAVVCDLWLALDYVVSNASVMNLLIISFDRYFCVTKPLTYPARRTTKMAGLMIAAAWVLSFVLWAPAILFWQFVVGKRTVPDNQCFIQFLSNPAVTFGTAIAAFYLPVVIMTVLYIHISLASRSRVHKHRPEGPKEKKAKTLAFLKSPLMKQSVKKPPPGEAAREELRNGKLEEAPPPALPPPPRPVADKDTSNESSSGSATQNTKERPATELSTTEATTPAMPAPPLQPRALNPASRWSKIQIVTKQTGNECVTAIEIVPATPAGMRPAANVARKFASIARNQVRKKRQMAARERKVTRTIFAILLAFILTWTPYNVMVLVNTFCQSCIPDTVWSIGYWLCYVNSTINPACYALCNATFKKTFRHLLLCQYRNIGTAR
CHRM1 agonist = human M1 muscarinic receptor agonism. activation, % at 3 µM. hit rate 0.33% among 360,000. P11229. CHO-K1 hM1, Fluo-8 calcium fluorescence, agonist mode; 0% DMSO, 100% acetylcholine EC100;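 active means activation above the run's mean compound activation plus 3 SD, cut at about 16% in these data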;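 further: peak over basal fluorescence ratio within a 140 s kinetic read after compound addition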
CHRM1 antagonist = antagonists of human M1 muscarinic receptor. P11229. CHO-K1 hM1, Fluo-8 calcium fluorescence, ACh EC80 antagonist. inhibition, % at 3 µM. hit rate 1.3% among 360,000. AID 588852;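 active means percent inhibition above its own plate's cutoff, namely the mean of that plate's compound wells plus 3 SD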;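 further: peak over basal fluorescence ratio during 140 s after agonist addition; 0% = ACh EC80 plus DMSO and 100% = DMSO alone without agonist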
CHRM4 antagonist = CHRM4 antagonism in calcium assay. inhibition, % at 3 µM. CHO-hM4 cells, ACh EC80, Fluo-8 calcium fluorescence. hit rate 0.73% among 360,000;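 active means inhibition above its plate's cutoff, the mean inhibition of sample wells plus 3 SD, cut at about 27% in these data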;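 further: 0% = acetylcholine EC80 with DMSO and 100% = DMSO without agonist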
CHRM4 agonist = CHRM4 agonism in calcium assay; P08173; CHO-K1 hM4/Gqi5, Fluo-8 calcium fluorescence; vehicle 0%, full acetylcholine response 100%; activation, % at 3 µM; hit rate 0.14% among 360,000; AID 624127;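 active means activation above the run mean over all test wells plus 3 SD, cut at about 32% in these data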;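 further: peak over basal fluorescence ratio per well then scaled between controls; 0% = DMSO wells and 100% = acetylcholine at EC100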
CHRM1 PAM = potentiates human M1 receptor response to acetylcholine | CHO-K1 hM1, Fluo-8 calcium fluorescence, ACh EC20; 0% = ACh EC20, 100% = maximal ACh | activation, % at 3 µM | hit rate 0.088% among 360,000 | P11229 | AID 588819; in the data active means activation above about 19%, passing the limit was not always enough
Starred values were filed as active, the others as inactive. Compounds with a hit are over-represented: about 2.2% of the library has one in this group of screens.

Results for CCCCCC[n+]1ccccc1/C=C/c1ccc(N(C)C)cc1 ?
CHRM4 PAM: -17; CHRM1 agonist: 30*; CHRM1 antagonist: 74*; CHRM4 antagonist: 49*; CHRM4 agonist: 33*; CHRM1 PAM: -33

How did Cc1nc2c(OCc3cc(Cl)cc(Cl)c3)cccn2c1N(C)C(=O)CCC1CCCC1 do in these assays?
CHRM4 PAM: -5; CHRM1 agonist: -7; CHRM1 antagonist: 38*; CHRM4 antagonist: 2; CHRM4 agonist: 5; CHRM1 PAM: -17

How did OCC1(Cc2ccc(F)cc2F)CCCN(CCCc2ccccc2)C1 (stereo not given) do in these assays?
CHRM4 PAM: -14; CHRM1 agonist: -10; CHRM1 antagonist: 15; CHRM4 antagonist: -11; CHRM4 agonist: 6; CHRM1 PAM: -16

Results for O=C(CN1CCN(S(=O)(=O)c2ccc(Cl)cc2)CC1)c1ccc(O)c(O)c1 ?
CHRM4 PAM: 6; CHRM1 agonist: -3; CHRM1 antagonist: -22; CHRM4 antagonist: -10; CHRM4 agonist: 1; CHRM1 PAM: 27*

What do the screens show for `CCS(=O)(=O)c1ncc(Cl)c(C(=O)Nc2ccc(S(=O)(=O)N3CCCC(C)C3)cc2)n1` (stereo not given)?
CHRM4 PAM: 5; CHRM1 agonist: -6; CHRM1 antagonist: -12; CHRM4 antagonist: 2; CHRM4 agonist: 1; CHRM1 PAM: 3

What do the screens show for `CCCCn1c(N)c(N(CCC(C)C)C(=O)Cc2ccc(S(=O)(=O)N3CCOCC3)s2)c(=O)[nH]c1=O`?
CHRM4 PAM: 10; CHRM1 agonist: -3; CHRM1 antagonist: -6; CHRM4 antagonist: -27; CHRM4 agonist: 1; CHRM1 PAM: 5

How did Cc1noc(C)c1C(=O)OCC(=O)Nc1ccc(N2CCOCC2)cc1 do in these assays?
CHRM4 PAM: 20*; CHRM1 agonist: 2; CHRM1 antagonist: -1; CHRM4 antagonist: -7; CHRM4 agonist: 1; CHRM1 PAM: 9

Results for CC(=O)Nc1ccc(OCC(=O)c2cc(C)ccc2C)cc1 ?
CHRM4 PAM: 19*; CHRM1 agonist: -1; CHRM1 antagonist: -16; CHRM4 antagonist: 2; CHRM4 agonist: 0; CHRM1 PAM: 12

What do the screens show for `CCCCOC(=O)Nc1ccc2c(C)cc(=O)oc2c1`?
CHRM4 PAM: 30*; CHRM1 agonist: -4; CHRM1 antagonist: -8; CHRM4 antagonist: -10; CHRM4 agonist: 0; CHRM1 PAM: 6

What do the screens show for `Cc1cc(C(=O)Nc2cccc(-c3ccc(N4CCOCC4)nn3)c2)ccc1[N+](=O)[O-]`?
CHRM4 PAM: -12; CHRM1 agonist: -3; CHRM1 antagonist: 35*; CHRM4 antagonist: 7; CHRM4 agonist: 14; CHRM1 PAM: -17

What do the screens show for `CCOC(=O)N1CCN(Cc2nc3cc(NC(=O)c4cccs4)ccc3n2C)CC1`?
CHRM4 PAM: -12; CHRM1 agonist: -6; CHRM1 antagonist: 26*; CHRM4 antagonist: 8; CHRM4 agonist: 1; CHRM1 PAM: -16

Results for COc1ccc(OC)c(NC(=O)CSc2nc(C)cs2)c1 ?
CHRM4 PAM: 45*; CHRM1 agonist: -3; CHRM1 antagonist: -9; CHRM4 antagonist: 3; CHRM4 agonist: -2; CHRM1 PAM: 7

What do the screens show for `CCC1SC(C)C/C(=N/NC(N)=O)C1C` (stereo not given)?
CHRM4 PAM: -2; CHRM1 agonist: -1; CHRM1 antagonist: -10; CHRM4 antagonist: -12; CHRM4 agonist: 5; CHRM1 PAM: 8

Results for COc1ccc(NS(=O)(=O)c2ccc(N3CCCC3)c(N)c2)cc1 ?
CHRM4 PAM: -16; CHRM1 agonist: -6; CHRM1 antagonist: 40*; CHRM4 antagonist: 14; CHRM4 agonist: 12; CHRM1 PAM: -27

Results for Cc1cccc(NC2=C(C#N)C(=O)NC3(CCCC3)S2)c1 ?
CHRM4 PAM: 15*; CHRM1 agonist: -3; CHRM1 antagonist: -22; CHRM4 antagonist: -26; CHRM4 agonist: 0; CHRM1 PAM: 11

Results for Cc1cc(C)nc(SCCCNCc2ccc(Br)cc2)n1 ?
CHRM4 PAM: -13; CHRM1 agonist: 27*; CHRM1 antagonist: 8; CHRM4 antagonist: 8; CHRM4 agonist: 6; CHRM1 PAM: -10

How did CN1CCN(c2ccc(NC(=S)NC(=O)c3cccc4c(Br)cccc34)cc2)CC1 do in these assays?
CHRM4 PAM: -3; CHRM1 agonist: -5; CHRM1 antagonist: 20; CHRM4 antagonist: -5; CHRM4 agonist: 1; CHRM1 PAM: -12

Results for O=C1Nc2ccccc2C(=O)N2[C@H](c3ccccc3)[C@@H]3C(=O)N(Cc4ccccc4)C(=O)[C@@H]3[C@H]12 ?
CHRM4 PAM: -3; CHRM1 agonist: 23*; CHRM1 antagonist: -8; CHRM4 antagonist: 7; CHRM4 agonist: 4; CHRM1 PAM: 9

What do the screens show for `Cc1ccc2c(c1)C(=O)C(=O)N2Cc1ccc(Cl)cc1`?
CHRM4 PAM: -4; CHRM1 agonist: 17*; CHRM1 antagonist: -6; CHRM4 antagonist: 1; CHRM4 agonist: 8; CHRM1 PAM: 10

What do the screens show for `O=C(c1cc([N+](=O)[O-])ccc1N1CCOCC1)N1CCN(c2ccc([N+](=O)[O-])cc2)CC1`?
CHRM4 PAM: -5; CHRM1 agonist: -6; CHRM1 antagonist: 32*; CHRM4 antagonist: 1; CHRM4 agonist: 0; CHRM1 PAM: -11

What do the screens show for `Cc1cc2nnc(SC(C)C#N)n2c2ccccc12` (stereo not given)?
CHRM4 PAM: 0; CHRM1 agonist: -4; CHRM1 antagonist: -3; CHRM4 antagonist: 3; CHRM4 agonist: 0; CHRM1 PAM: 5

What do the screens show for `O=C(NCc1ccccc1Cl)c1csc([C@H]2C[C@H](O)[C@@H](CO)O2)n1`?
CHRM4 PAM: -3; CHRM1 agonist: -3; CHRM1 antagonist: 19; CHRM4 antagonist: 9; CHRM4 agonist: 2; CHRM1 PAM: -8

What do the screens show for `C#CCCCCCCC#CCN(C)C`?
CHRM4 PAM: -1; CHRM1 agonist: 41*; CHRM1 antagonist: 21; CHRM4 antagonist: -2; CHRM4 agonist: 3; CHRM1 PAM: -17

How did O=c1c2ccccc2[nH]c2ccc(F)cc12 do in these assays?
CHRM4 PAM: -10; CHRM1 agonist: -3; CHRM1 antagonist: 4; CHRM4 antagonist: 6; CHRM4 agonist: 4; CHRM1 PAM: -10

How did CC(C)N(C(=O)C(=O)c1cccn1-c1ccccc1C#N)C(C)C do in these assays?
CHRM4 PAM: 17*; CHRM1 agonist: -4; CHRM1 antagonist: -13; CHRM4 antagonist: 1; CHRM4 agonist: 1; CHRM1 PAM: 13

What do the screens show for `O=C(CNC1CCCCC1)N1CCc2ccccc2C1`?
CHRM4 PAM: 1; CHRM1 agonist: -7; CHRM1 antagonist: 1; CHRM4 antagonist: 30*; CHRM4 agonist: 1; CHRM1 PAM: 2
